Measurements from the OligoGym collection.

These sequences were tested against TMEM156 (assay: pooled miR-30 sensor sort-seq; sequence = guide strand). Details: shRNA.
Also: reference of the scale not given here.

| Sequence | sensor-assay potency score (higher = more potent) |
| --- | --- |
| TTAAGAGAACAGATGTAGGTTT | 0.112 |
| TTTGCTTTCACTTCCATTGATC | -0.423 |
| TTCCTGAGAAATAAAATCCATG | -1.19 |

The sequences below were run against TMEM158 in the same assay as above. Details: shRNA.

| Sequence | sensor-assay potency score (higher = more potent) |
| --- | --- |
| TAACGATAACTACAGCACGAAG | -1.77 |
| TCCAGGCTGAAGTCTAGGCAGC | -1.79 |
| TTAAACATCTGCTTTTCGGAAC | -0.542 |
| TCGCACTGGAAGCCCCGCGGGC | -1.57 |
| TAGGTCGCACTGGAAGCCCCGC | -0.714 |
| TATAAAACAAATACACAGGATT | -0.653 |
| TGATGTTGCACGGCGCCGCCGC | -0.887 |
| TACGGTTCAGCCGCCAGCCCGG | -1.31 |
| ATGACCAGGGTCATGAAGCAGG | -1.09 |
| TTTTCTGCCATGAATCTAGGGC | -0.129 |
| AAGAGCAGTAGGTCGCACTGGA | 0.351 |
| TAGCAATTTAATCTTTTTGTTT | -1.1 |

Each sequence was assayed against TMEM18 in the same assay as above. Details: shRNA.

| Sequence | sensor-assay potency score (higher = more potent) |
| --- | --- |
| TATATTTATAATTAGTACTAGT | -0.393 |
| TAGCTTCGGGAGGACAAGCAGG | -1.33 |
| TATTTCGAAAATAATCTCCAGT | -0.177 |
| ATAATCTCCAGTTCATCGCAGC | -0.328 |
| TATAGAAATGAACATCCCCCTG | -1.12 |
| TTTCAAACCATGAGTCAGCTGG | 0.141 |
| TATTTAAATAAAACAACGGTTT | -1.16 |
| ATAACCACAATGATCATGGCAT | 0.502 |
| ATCTGTAGTCTGTAGCTTCGGG | -0.359 |
| TAGTCTGTAGCTTCGGGAGGAC | -0.482 |
| TCTGTAGTCTGTAGCTTCGGGA | -0.977 |
| TAGACTAAGATGACTAGACACA | -0.939 |

Each sequence was assayed against TMEM200C in the same assay as above. Details: shRNA.

| Sequence | sensor-assay potency score (higher = more potent) |
| --- | --- |
| TTGTAAACTGCCTCTGCACCGG | -0.336 |
| TCCAGTTCTTCTTCTACCCCTA | -0.433 |
| TTTGCTGCCACTGCTACTGCTG | -0.287 |
| TTGAGCTTGTCAGAGTGCAGGT | 0.387 |
| TTGGCTTTCCGCTTGCGCTTGG | 0.0739 |
| TTTCACCACCACCACGTCGTTC | -1.27 |
| AATCATGATGAGTTTCTCCTTG | -0.235 |
| TTGACCAGCTACTGCGTCCAAG | -1.14 |
| TTTTGGTCTTCTTGTCCCGGTT | -1.07 |
| ATTTTGGTCTTCTTGTCCCGGT | -0.495 |
| TTCTTGTCCCGGTTCTCGTGGA | -0.413 |
| TTGCGCTTGGGTATCTGGCTTG | -0.405 |
